Source: PubChem BioAssay
A selection: hits, their analogues and other compounds. The true share with any hit is near 1.8%.
CFTR F508del cor = CFTR F508del correction in bronchial cells. activity (quench increase), % at 7.58 µM. CFBE cells, YFP halide quenching; stimulated with forskolin plus potentiator P3; % fluorescence drop versus neutral controls. AID 720511. 350,000 compounds, 0.36% hits;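 active means mean added fluorescence quench of at least 8% versus neutral control, with both replicates also reaching 8%; inconclusive means only one of the mean or replicate conditions met; inactive means mean below 8% and not both replicates reaching 8%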;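 further: cells transiently co-express mutant CFTR-F508del with the halide-sensitive YFP; corrector assay measuring rescue of mutant channel to the surface after 24 h compound exposure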
EWS-Fli inh = inhibitors of EWS/Fli oncoprotein transcriptional activity; inhibition, % at 12.6 µM; A673 NR0B1-luciferase reporter, viability-normalised; 350,000 compounds, 0.67% hits; AID 651661;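 active means mean inhibition of at least 50% after viability correction, with every replicate also passing that limit; inconclusive means mean reaches 50% but only one of two replicates passes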;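 further: firefly luciferase signal divided by Alamar Blue viability fluorescence both relative to DMSO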
RAD52 inh = blocks human RAD52 DNA annealing; P43351; recombinant RAD52 DNA annealing, FRET fluorescence; inhibition, % at 18.7 µM; 360,000 compounds, 0.46% hits;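 active means every replicate showing at least 50% inhibition; inconclusive means mean inhibition at least 50% but not in every replicate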
Target sequence (P43351 whole entry, looked up): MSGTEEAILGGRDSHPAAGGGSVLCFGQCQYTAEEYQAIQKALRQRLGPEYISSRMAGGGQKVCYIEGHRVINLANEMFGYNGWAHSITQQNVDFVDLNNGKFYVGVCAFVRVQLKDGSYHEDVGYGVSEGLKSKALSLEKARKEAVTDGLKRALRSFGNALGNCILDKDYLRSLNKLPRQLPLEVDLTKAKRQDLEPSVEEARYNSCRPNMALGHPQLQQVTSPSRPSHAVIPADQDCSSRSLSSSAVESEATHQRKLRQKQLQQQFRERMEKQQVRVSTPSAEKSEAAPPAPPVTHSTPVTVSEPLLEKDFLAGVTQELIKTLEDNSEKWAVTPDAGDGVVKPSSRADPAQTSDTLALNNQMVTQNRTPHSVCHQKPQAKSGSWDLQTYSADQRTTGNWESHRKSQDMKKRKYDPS
RAD54 inh = RAD54 (human) branch migration inhibition | Q92698 | RAD54 Holliday junction branch migration, FAM/BHQ fluorescence | inhibition, % at 10.4 µM | 360,000 compounds, 0.14% hits;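 active means mean normalized replicate activity at least 40 and at least half of replicates scoring 40 or more; inconclusive means only one of the two criteria met; inactive means mean below 40 and under half of replicates reaching 40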;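 further: 0% = median of neutral control wells and 100% = median of positive control wells; inhibitors cause a drop in the FAM fluorescence signal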
LGR2 inh = blocks bursicon-induced cAMP signaling via Drosophila LGR2. HEK293 LGR2, CRE-luciferase, bursicon-stimulated, 4 h. inhibition, % at 9.99 µM. 380,000 compounds, 0.35% hits. AID 720647;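 active means drop in luminescence signal, shown as inhibition above about 50% in the replicate tests, limit read from the data, passing the limit was not always enough; inconclusive means probably only some replicates passing the limit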;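 further: agonist challenge used bursicon conditioned medium at about half maximal strength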
INS-1E GSIS act = primary screen for activators of insulin secretion dependent on glucose, INS-1E cells, GLuc reporter luminescence; INS-1E GLuc reporter insulin secretion, 2-3 h; activation, % at 16.6 µM; 370,000 compounds, 0.61% hits;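 active means lowest replicate activation of at least 40%, so every replicate reaches that level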;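 further: 0% = median of neutral control wells and 100% = median of IBMX positive control wells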
DNA binder FP = small molecule DNA binding by fluorescence polarization. shares compounds with EWS-Fli inh. salmon sperm DNA acridine orange fluorescence polarization. AC35, µM (titrated, usually from 68 µM), for inactives: at the top dose activity change, negative = DNA binding. 640 compounds, 2% hits;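 active means fitted curve reaches a 35% signal fall AC35 below twice the sample's top valid tested dose, actives reach about 48 µM in these data; inactive means the rest, including activity in the rising direction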;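 further: lower polarization ratio signals compound binding to DNA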
Starred values were filed as active, the others as inactive; ? = inconclusive; nt = no result shown; ! = not confirmed by another sample.

SMILES | CFTR F508del cor | EWS-Fli inh | RAD52 inh | RAD54 inh | LGR2 inh | INS-1E GSIS act | DNA binder FP
C[C@@H]1CN([C@H](C)CO)C(=O)c2cc(NC(=O)CCC(F)(F)F)ccc2O[C@H]1CN(C)Cc1ccc(C(F)(F)F)cc1 | 3 | -28 | 4 | 3 | 19 | -17 | nt
Cc1cccc(S(=O)(=O)N2CCCCN3[C@H](CO)[C@H](c4ccc(C#CC(C)C)cc4)[C@H]3C2)c1 | 1 | 17 | 5 | -4 | 7 | -19 | nt
COC(=O)C[C@@H]1CC[C@@H]2[C@@H](COc3ccc(NC(=O)Cc4cccs4)cc3C(=O)N2C)O1 | nt | 65* | -17 | -1 | -12 | -4 | -20%
CCCCCCCCNC(C)C(O)c1ccc(SC(C)C)cc1 (stereo not drawn) | -3 | 59* | 33 | 20 | 2 | nt | -7%
N/C(=C\C(=O)c1cc(Cl)ccc1O)C(Cl)(Cl)Cl | 3 | 62* | -5 | -5 | -2 | -21 | -5%
CC[C@]12c3[nH]c4cc(-c5ccco5)ccc4c3CCN1C(=O)[C@@H](CC(=O)NC(C)(C)C)C[C@@H]2C(=O)N1CCN(C(=O)c2ccco2)CC1 | 0 | -9 | -14 | -7 | 15 | 1 | nt
CN(C[C@H]1N[C@@H](CO)[C@@H]1c1ccc(C2=CCCC2)cc1)C(=O)c1ccc(F)cc1 | 6 | 73* | -22 | -9 | 1 | 5 | -14%
N#CC1=C(N)Oc2cc(N)ccc2C1c1cccc(F)c1 (stereo not drawn) | 10* | 53* | -16 | -5 | -22 | 5 | -9%
COCCCNc1ccn2nc(-c3ccccc3)cc2n1 | -3 | 57* | -2 | 0 | 72* | 0 | -9%
Cc1ccccc1OCC(=O)NNC(=O)c1ccc2c(=O)n3c(nc2c1)CCC3 | -7 | -3 | -7 | -5 | 18 | -4 | nt
CCCc1nc(NCc2ccccn2)c2nnn(Cc3ccccc3F)c2n1 | nt | nt | nt | 6 | nt | nt | nt
COCc1cc(C)nc2sc(C(=O)NCCO)c(-n3cccc3)c12 | -3 | 61* | -16 | nt | -18 | -1 | -14%
CC(C)=CCC/C(C)=C/CN1C(=O)N(c2ccc(F)cc2)[C@H]2C[C@@H](c3ccccc3)[C@@H](C)[C@@H](C(=O)N3CCOCC3)C[C@H]21 | -1 | 52* | -10 | nt | 23 | 37 | 3%
Cc1nc2n(c(=O)c1CCN1CCC(c3noc4cc(F)ccc34)CC1)CCCC2 | -4 | 7 | -6 | 6 | -32 | nt | nt
COCCOC(=O)N1C(=O)[C@@]2(c3cc(C#CCC(C(=O)OC)C(=O)OC)ccc31)[C@H](c1ccccc1OCCO)N1[C@H](c3ccccc3)[C@H](c3ccccc3)OC(=O)[C@H]1[C@@H]2C(=O)N1CCN(c2ncccn2)CC1 | 2 | 61* | -4 | 0 | nt | nt | 1%
COC(=O)c1cccc(NC(=O)NC(=O)c2ccccc2Cl)c1 | 3 | 86* | -16 | nt | -2 | 0 | -13%
Cc1ccc(Cl)cc1NC(=O)Cn1cc(C(F)(F)F)cc(Cl)c1=O | nt | 76* | -6 | 9 | 12 | 11 | 4%
CC(C)(C)C(=O)Nc1ccc(C(=O)OC2CCCCC2)cc1 | nt | nt | -10 | 3 | -20 | -39 | nt
COc1ccc(C(=O)C=Cc2ccc3c(c2)OCO3)cc1OC | 2 | -5 | -5 | nt | -17 | -18 | nt
COc1ccc(NC(=O)c2cccc(S(=O)(=O)N3CCCC3)c2)cc1OC | -2 | 6 | -9 | 2 | -3 | nt | nt
O=C(O)CN1C(=O)/C(=C\c2ccccc2OCc2ccc(Cl)cc2Cl)SC1=S | 3 | 59* | -19 | 0 | -12 | 18 | -6%
COC(=O)C1CCN(C(=O)c2ccc(SC)cc2OC)CC1 | nt | nt | nt | 6 | nt | nt | nt
Cc1ccc(S(=O)(=O)CC(=O)c2ccc([N+](=O)[O-])cc2)cc1 | 2 | -5 | -12 | 13 | nt | nt | nt
CCCCCCN1C[C@@H](n2cc(C3CC3)nn2)[C@H](O)C[C@@H]1c1ccc(C)cc1 | 3 | -29 | 2 | -3 | -9 | -19 | nt
C/C(N)=C(/C#N)C(=O)COC(=O)c1oc2ccccc2c1COC(C)C | 0 | -75 | -11 | -7 | 12 | 27 | nt
SMILES | CFTR F508del cor | EWS-Fli inh | RAD52 inh | RAD54 inh | LGR2 inh | INS-1E GSIS act | DNA binder FP
COC(=O)C[C@@H]1CC[C@@H]2[C@@H](COc3ccc(NC(=O)Nc4ccccc4C)cc3C(=O)N2C)O1 | -3 | 66* | -6 | 8 | -5 | 1 | -13%
O=C(c1ccc2c(c1)OCO2)N1CC[C@@H]2[C@H](CO)Nc3ccc(-c4ccc(F)cc4)cc3[C@@H]21 | 2 | -4 | -12 | 3 | 6 | -4 | nt
COc1ccccc1NC(=O)N1[C@@H]2CNC[C@H]1[C@@H]2c1ccc(-c2ccc(C#N)cc2)cc1 | -2 | 54* | 42 | nt | 19 | 14 | -16%
Cc1cc(N=O)c(C)cc1O | -5 | 2 | -14 | -6 | -4 | -2 | nt
O=C1c2ccc3c4c(ccc(c24)C(=O)N1c1cccc(O)c1)C(=O)N(c1cccc(O)c1)C3=O | -5 | 60* | -4 | 9 | -3 | 20 | -8%
CN(C)C(=S)N=Nc1[nH]c2ccccc2c1O | -3 | 61* | -39 | nt | nt | -27 | -7%
CCc1ccc(/C=C2\SC(=S)N(CCCC(=O)NCCCN3CCOCC3)C2=O)cc1 | 1 | 85* | 8 | -3 | -28 | 41* | 0%
CCCCN=C(NNc1ccc(Br)cc1)C(=O)OCC | nt | 79* | -1 | nt | 11 | 1 | -9%
Cc1cc(C(=O)Nc2ccc3c(c2)C(=O)N(C)[C@@H]2CC[C@H](CC(=O)N[C@H](C)c4ccccc4)O[C@H]2CO3)no1 | -2 | 58* | 11 | -3 | 6 | 5 | -7%
Cc1ccc(/C=N/Nc2ccnc3cc(Cl)ccc23)c(C)c1 | -3 | 76* | -12 | 6 | nt | 4 | -8%
CN=c1scc(-c2cccs2)n1/N=C/c1ccccc1O | nt | 93* | -10 | nt | 100* | -1 | -7%
COc1ccccc1-c1cn(CC[C@H]2CC[C@@H](NC(=O)C3CCCC3)[C@@H](CO)O2)nn1 | -2 | 57* | -5 | nt | 25 | 1 | -16%
C[C@H]1CN([C@@H](C)CO)C(=O)Cc2cc(NC(=O)C3CC3)ccc2O[C@@H]1CN(C)Cc1ccc(C(=O)O)cc1 | 0 | 0 | -10 | 9 | 7 | 23 | nt
COc1cc(/C=N/NC(=O)c2csc3c2CCCC3)cc(OC)c1O | nt | 85* | -14 | nt | 6 | -6 | -7%
C[C@H]1CN([C@@H](C)CO)C(=O)c2cc(C#Cc3ccccc3)cnc2O[C@@H]1CN(C)C(=O)c1ccccc1F | -1 | -13 | -5 | 1 | 1 | -17 | nt
CC(C)Oc1ccc(Br)cc1C(=O)N/N=C/c1c[nH]c2ccccc12 | 1 | 53* | -12 | -33 | -9 | 4 | -1%
COc1ccccc1NS(=O)(=O)c1ccc(C(=O)NCc2ccncc2)cc1 | -1 | 4 | 7 | 7 | -26 | nt | nt
O=C(O)c1cccc(N/N=C/c2cccs2)c1 | nt | 85* | -11 | nt | 100* | 9 | -1%
